An excerpt weighted towards active compounds, which were near 3.1% of everything screened.
EWS-Fli block: EWS/Fli-driven NR0B1 reporter inhibitors, primary screen, A673 cells, NR0B1 luciferase, luminescence, MLPCN library; viability-normalised; inhibition, % at 12.6 µM; actives 0.67% (n = 350,000);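 active means mean inhibition of at least 50% after viability correction, with every replicate also passing that limit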;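 further: firefly luciferase signal divided by Alamar Blue viability fluorescence both relative to DMSO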
LMP1 NFkB inh: EBV LMP1-driven NF-kappaB luciferase reporter inhibitors, primary screen, cell-based, luminescence, single point | LMP1-induced NF-kappaB luciferase reporter cells | inhibition, % at 12.5 µM | actives 0.69% (n = 350,000) | AID 504558, 2011; in the data active means inhibition above about 41%
LGR2 antag: inhibitors of bursicon-induced LGR2 CRE-luciferase signal, primary screen, cell-based, HEK293, CRE-luciferase reporter, bursicon stimulation | bursicon-stimulated, 4 h | inhibition, % at 9.99 µM | actives 0.35% (n = 380,000);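 active means drop in luminescence signal, shown as inhibition above about 50% in the replicate tests, limit read from the data, passing the limit was not always enough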;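 further: agonist challenge used bursicon conditioned medium at about half maximal strength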
TROY NFkB inh: inhibitors of TROY-driven NF-kB signaling, primary screen, Q293 LMP1-TROYcd cells, NF-kB luciferase, uHTS; Q293 LMP1-TROYcd NF-kB luciferase reporter, 4 h; actives 0.98% (n = 360,000); inhibition, % at 10 µM;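 active means compounds whose plate-normalised and pattern-corrected inhibition of the luciferase reporter signal at the single screening dose is 50% or more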
TWEAK Fn14 block: inhibitors of TWEAK-Fn14 signaling, primary screen, luciferase reporter cells, uHTS. actives 2% (n = 360,000). TWEAK-stimulated Fn14 reporter cells, luciferase luminescence, 8 h. AID 1159606, 2016. inhibition, % at 10 µM; in the data active means inhibition above about 50%
PAX8 inh HTS: inhibitors of PAX8-driven TPO luciferase reporter, primary screen, RMG-I cells, single concentration; SteadyGlo, 24 h; inhibition, % at 12.6 µM; actives 1.2% (n = 360,000); AID 652154, 2013;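 active means mean replicate inhibition at least 60% with every replicate also reaching 60%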;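 further: luciferase light reporting Pax8 driven TPO promoter activity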
Numbers stand for hits; n = inactive; u = inconclusive; x = no result shown; ! = repeats disagree.

SMILES	EWS-Fli block	LMP1 NFkB inh	LGR2 antag	TROY NFkB inh	TWEAK Fn14 block	PAX8 inh HTS
COCC(=O)Nc1ccc2c(c1)[C@@H]1C[C@@H](CC(=O)NC3CCCCC3)O[C@@H](CO)[C@@H]1O2	n	x	n	x	x	n
Oc1[nH]c2ccccc2c1N=Nc1ccccn1	n	n	n	n	n	n
CN1C(=O)c2cc(NC(=O)C3CCOCC3)ccc2OC[C@@H]2O[C@@H](CC(=O)NCc3ccc4c(c3)OCO4)CC[C@H]21	n	x	n	x	x	n
COc1ccc(OC)c(NC(=O)c2cccc(N3C(=O)C4C5C=CC(C6CC56)C4C3=O)c2)c1 (stereo not drawn)	n	n	n	n	53	n
CC(=O)c1cccc(N=c2scc(-c3ccc(S(=O)(=O)N4CCOCC4)cc3)n2CCO)c1	n	n	n	n	53.9	n
N=C1SCC(=O)N1c1ncc(Cc2ccccc2Cl)s1	n	n	n	n	100	n
COCC#Cc1ccc2c(c1)O[C@@H](CN(C)S(=O)(=O)c1cccc(F)c1)[C@@H](C)CN([C@@H](C)CO)S2(=O)=O	n	x	n	x	x	x
O=C(Oc1ccc(N(C(=O)c2ccncc2)S(=O)(=O)c2ccc(F)cc2)cc1)c1ccncc1	n	n	n	n	n	n
CCCNS(=O)(=O)c1ccc(CCC(=O)NCc2ccco2)cc1	x	n	x	n	n	n
C[C@@H]1CN([C@H](C)CO)C(=O)c2cc(NC(=O)c3ccncc3)ccc2O[C@@H](C)CCCCO[C@H]1CN(C)Cc1ccc(C(F)(F)F)cc1	u	x	n	x	x	82
Oc1cccc2c(NC(=S)Nc3ccc(SC(F)F)cc3)cccc12	n	n	n	64	60	n
COc1ccc(-c2nc(NC(C)=O)sc2-c2ccc(OC)cc2)cc1	n	n	x	n	n	n
Cc1cccc2cc3c(N)c(C(=O)Nc4ccc(N5CCOCC5)cc4)sc3nc12	x	n	x	51	58	x
C/C=C/c1ccc([C@@H]2[C@@H](C#N)N(C(=O)NC3CCCC3)[C@@H]2CO)cc1	n	x	n	x	x	n
CCOC(=O)c1cc(NC(=O)NC2CCCCC2)c(C)nc1C	n	n	n	n	109.3	n
CCC(=O)N1[C@H](CO)[C@H](c2ccccc2)C12CN(C(=O)NC1CCCC1)C2	n	x	n	x	x	n
COc1ccc(/C=C/C(=O)Nc2ccccc2C(=O)N2CCCC2)cc1	x	n	x	n	n	x
O=C(CSc1ncnc2c(-c3ccc(Cl)cc3)nsc12)c1ccccc1	n	n	n	57	n	x
N#C/C(=C/c1ccc(Sc2nc3ccccc3[nH]2)o1)c1cccc(Br)c1	x	n	x	68	n	x
C[C@@H]1CN([C@@H](C)CO)S(=O)(=O)c2ccc(C#CC3CCCC3)cc2O[C@H]1CN(C)Cc1cccnc1	n	x	n	x	x	84
CCN(CC)c1ccc(/C=N/NC(=O)c2cccc(S(=O)(=O)Nc3ccccc3OC)c2)cc1	n	n	n	n	n	n
c1ccc(COc2cccc(CN3CCCCC3)c2)cc1	n	n	n	n	103	n
C[C@@H]1CN([C@@H](C)CO)C(=O)c2cc(NS(=O)(=O)c3ccc(F)cc3)ccc2O[C@@H]1CN(C)S(=O)(=O)c1cn(C)cn1	n	x	n	x	x	x
CN(C)CCC(c1ccccc1)c1ccccn1 (stereo not drawn)	n	56.4!	n	n	n	n
O=C(NC1=NCCS1)C1COc2ccccc2O1 (stereo not drawn)	x	71	x	86	106	x
O=C(NC(=S)N1CCCc2ccccc21)c1ccco1	n	n	n	53	52	n
